# Data taken from the supplement of paper PMC10338343.
# ± gives the standard deviation.
# Columns and labels:
# [1] = system: MILI (PIWIL2) piRISC loaded with piRNA #1 (26 nt); test: pre-steady-state target cleavage rate (min^-1); guide: piRNA #1 5'p-UGAGGUAGUAGGUUGUAUAGUAUCCA; higher = faster piRNA-guided slicing of the target; conditions: auxiliary factor: 500 nM mouse GTSF1
# How it was run: (§1)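 Cleave-'n-Seq: a transcribed, DNA-blocked target RNA library (0.1 nM) was mixed with 1 nM active affinity-purified piRISC carrying one synthetic guide, with or without 500 nM GTSF1 partner protein, in HEPES–potassium acetate buffer at 33 °C for 0–8 or 0–960 min. Uncleaved targets were sequenced and normalised to depth and to weakly complementary targets. Three trials were pooled, and k3 was capped at 0.0001 min^-1. The pre-steady-state cleavage rate came from a burst-and-steady-state fit.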
# [2] = system: EfPiwi piRISC loaded with piRNA #1 (26 nt); test: pre-steady-state target cleavage rate (min^-1); auxiliary factor: 500 nM Ephydatia muelleri Gtsf1; guide: piRNA #1 5'p-UGAGGUAGUAGGUUGUAUAGUAUCCA; MIWI and MILI are mouse PIWI proteins and EfPiwi is from a freshwater sponge; tags in brackets are library labels; higher = faster piRNA-guided slicing of the target
# How it was run: as §1
sequence,measurement,setting,value
GGAGACGUUACUAUACAACCUACAACCUCA,pre-steady-state target cleavage rate,[1],0.114 ± 0.015
same,pre-steady-state target cleavage rate,[2],0.00216 ± 0.0017
GGAGAGGAUACUAUUCAACCAACUACCUCA,pre-steady-state target cleavage rate,[1],0.00614 ± 0.0021
same,pre-steady-state target cleavage rate,[2],0.00354 ± 0.0021
GGAGACGAUACUGUACAACCUACUACCUCA,pre-steady-state target cleavage rate,[1],0.169 ± 0.018
same,pre-steady-state target cleavage rate,[2],0.0777 ± 0.025
